MCF10A rerep – inducers of DNA re-replication in MCF 10A breast cells; MCF 10A DNA re-replication, Hoechst nuclear intensity, 48 h; Potency, µM (top dose mostly 46.1 µM), most hits filed as activators; actives 2.9% (n = 350,000); further: nearly all actives have a fitted effect of over 50% in size
IL1B secr inh – inhibitors of inflammasome signaling (IL-1 beta secretion); THP-1 LPS/ATP IL-1B secretion, AlphaLISA, 16 h; hits give low values; AID 743279; actives 4.7% (n = 360,000); activity change, % at 57.5 µM; in the data active means activity change below about -50%; inconclusive means mostly about -30% to -49%
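THP-1 cells pretreated 1 hr with compounds (up to 57.5 uM final), then stimulated with LPS (250 ng/mL final) plus ATP (1.25 mM final); secreted IL-1B measured by AlphaLISA after 16 hr, decreased signal indicating inhibition.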
SW480 rerep – inducers of DNA re-replication in SW480 colon cancer cells; SW480 DNA re-replication, Hoechst DNA content imaging, 48 h; Potency, µM (titrated, usually from 46.1 µM), usual class: activators; actives 1.8% (n = 340,000); AID 624297; further: nearly all actives have a fitted effect of over 55% in size
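First, 250 cells per well were seeded. Next, compound or vehicle (23 nL) was pinned in, plates sat 48 hr at 37 C. Finally Hoechst was added for 40 min before fluorescence scanning.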
VP16 counter – Gal4-VP16 reporter inhibition counter-screen; AID 2546; Drosophila S2 Gal4-VP16 UAS-luciferase, luminescence, 20 h; actives 3.5% (n = 310,000); Potency, µM (doses to about 53.6 µM), actives largely listed as inhibitors;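 further: Gal4-VP16 expression switched on by copper sulfate through the metallothionein promoter; nearly all actives have a fitted effect of over 50% in size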
RORgamma inh – ROR gamma (mouse) transcription inhibition. P51450. Drosophila S2 Gal4-RORgamma UAS-luciferase reporter, 20 h. Potency, µM (doses to about 53.6 µM), usual class: inhibitors. actives 5.4% (n = 310,000). AID 2551; further: nearly all actives have a fitted effect of over 60% in size
Target sequence (P51450 whole entry, looked up, the tested form may be a part): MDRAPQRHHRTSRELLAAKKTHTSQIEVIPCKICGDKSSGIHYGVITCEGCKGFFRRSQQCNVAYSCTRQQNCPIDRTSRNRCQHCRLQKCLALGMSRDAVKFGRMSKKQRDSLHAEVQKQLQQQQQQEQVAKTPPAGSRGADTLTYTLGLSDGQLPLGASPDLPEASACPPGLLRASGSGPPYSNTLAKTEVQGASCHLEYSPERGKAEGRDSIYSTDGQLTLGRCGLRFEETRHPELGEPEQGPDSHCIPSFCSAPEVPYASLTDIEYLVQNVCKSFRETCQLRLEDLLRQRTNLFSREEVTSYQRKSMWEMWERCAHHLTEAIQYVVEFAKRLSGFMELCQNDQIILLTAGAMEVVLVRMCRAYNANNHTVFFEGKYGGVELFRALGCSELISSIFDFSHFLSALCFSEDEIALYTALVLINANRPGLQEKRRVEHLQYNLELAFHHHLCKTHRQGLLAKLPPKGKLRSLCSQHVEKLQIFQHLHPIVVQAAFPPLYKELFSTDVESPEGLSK
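Stably transfected Drosophila Schneider cells are the test system, with ROR gamma fused to Gal4 and luciferase under UAS control; luminescence is read after 20 hr of 700 uM copper sulfate induction at ambient temperature.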
Each line names hits and unclear results; the compound was inactive in the other large screens. The list is not random: actives were taken first. Their share in the collection is about 11%. Unless noted, the call rests on the fitted dose curve; in most records, active means well fitted curve in the direction sought with a large enough effect; inconclusive means small, poorly fitted or top-dose-only effect, or another doubt; inactive means no such curve, though single readings can be large; an effect the other way counts as inactive or inconclusive.

OCC1(Cc2cccc(Cl)c2)CCCN(Cc2ccc(F)c(F)c2)C1 (centres undefined)	MCF10A rerep inconclusive, IL1B secr inh -55
O=C(N/N=C/c1ccncc1)c1cc2ccccc2o1	MCF10A rerep inconclusive, IL1B secr inh -52.5, SW480 rerep inconclusive
CC(NNC(=O)c1ccccc1)c1ccccc1 (centres undefined)	none (no result: IL1B secr inh)
Cc1ccc(-n2c(C)nc3c(cnn3-c3ccc(F)cc3)c2=O)cc1	VP16 counter 8.9µM
O=C(/C=C/c1ccc2c(c1)OCO2)NCCSCc1c(Cl)cccc1Cl	MCF10A rerep 9.2µM, RORgamma inh inconclusive
Oc1ccc(Cl)cc1CNCc1ccc(C(F)(F)F)cc1	IL1B secr inh inconclusive (no result: VP16 counter, RORgamma inh)
Cc1cnc(C(=O)OCC(=O)Nc2cc(Cl)ccc2C#N)cn1	none (no result: VP16 counter, RORgamma inh)
CNC(=S)Nc1cc(OC)ccc1OC	VP16 counter inconclusive, RORgamma inh 11µM
Cc1c(NC(=O)c2nn(CC(C)C)c(=O)c3ccccc23)c(=O)n(-c2ccccc2)n1C	none (no result: VP16 counter, RORgamma inh)
Cc1ccccc1CSCc1nc2ccccc2[nH]1	IL1B secr inh inconclusive, RORgamma inh inconclusive
COc1cc(C(=O)Nc2nncs2)cc(OC)c1OC	none
Cc1nc(Nc2ccc(S(N)(=O)=O)cc2)sc1C(=O)Nc1ccccc1	IL1B secr inh inconclusive, RORgamma inh inconclusive
CC(=O)OC1CC2C(C)(C)C(=O)C3OC3[C@]2(C)C2CC[C@@]3(C)C(c4ccoc4)OC(=O)C4OC43[C@]12C (some centres undefined)	VP16 counter inconclusive (no result: MCF10A rerep, IL1B secr inh, SW480 rerep)
CCc1ccc(-c2csc3ncn(CC(=O)NCc4ccco4)c(=O)c23)cc1	IL1B secr inh -74.5, RORgamma inh inconclusive
C[C@H]1COc2cc(N(C)CCO)ccc2S(=O)(=O)N1	none (no result: MCF10A rerep, SW480 rerep, VP16 counter, RORgamma inh)
O=S(=O)(c1ccc(F)cc1)N1CCN(C(=S)NC2CC2)CC1	SW480 rerep 0.581µM (no result: VP16 counter, RORgamma inh)
Cc1ccnc(Nc2nc(-c3sc(C)nc3C)cs2)c1	MCF10A rerep 23.1µM, IL1B secr inh -100.3, SW480 rerep inconclusive (no result: VP16 counter, RORgamma inh)
Cc1ccc(C2=NC(=O)/C(=C/c3cc(O)c(O)c(Br)c3)S2)cc1	MCF10A rerep inconclusive, SW480 rerep 8.2µM
CCN(CC)CCNc1nc(C(F)(F)F)nc2c1nnn2Cc1ccccc1	IL1B secr inh -60 (no result: VP16 counter, RORgamma inh)
O=[N+]([O-])c1c(NCCCO)cc(N2CCN(Cc3ccc4c(c3)OCO4)CC2)c2nonc12	MCF10A rerep inconclusive, VP16 counter 3.5µM, RORgamma inh 5µM
CC(=O)N=c1c(C#N)cc2c(=O)n3cccc(C)c3nc2n1CCCOC(C)C	MCF10A rerep inconclusive, SW480 rerep 21µM, VP16 counter inconclusive
CC(C)C[C@H]1CN([C@@H](Cc2ccccc2)CN2CCC[C@@H]2CN2C(=O)C(=O)NC[C@@H]2Cc2ccccc2)C(=O)C(=O)N1CC1CCCCC1	IL1B secr inh -59 (no result: MCF10A rerep, SW480 rerep, VP16 counter, RORgamma inh)
COc1cc(/C=C/c2cccc[n+]2C)ccc1OCC(=O)Nc1cccc(Cl)c1	IL1B secr inh -71
COc1ccc(C)cc1S(=O)(=O)N1CCCC(N2CCN(c3ccccc3)CC2)C1 (centres undefined)	none (no result: MCF10A rerep, SW480 rerep, VP16 counter, RORgamma inh)
Oc1cccc(/C=N/NC(=S)NCCN2CCOCC2)c1O	SW480 rerep inconclusive, VP16 counter inconclusive, RORgamma inh 7.1µM
FC(F)(F)c1ccccc1-c1nc(NC2CCNCC2)c2ccccc2n1	none (no result: MCF10A rerep, IL1B secr inh, SW480 rerep)
CCOC(=O)c1ccc(NC2=CC(=O)C(=O)c3ccccc32)cc1	MCF10A rerep 13µM, SW480 rerep inconclusive, VP16 counter inconclusive, RORgamma inh inconclusive
OC[C@@H]1CN(Cc2ccc(-c3ccccc3)cc2)C[C@H](n2cnc3c(NC4CC4)ncnc32)O1	none (no result: MCF10A rerep, SW480 rerep, VP16 counter, RORgamma inh)
CCCCOc1cccc(C(=O)NC(=S)Nc2cccnc2)c1	VP16 counter inconclusive, RORgamma inh 11.2µM
COc1ccc2[nH]c3c(c2c1)CCN1C(=O)C(CC(=O)NCc2ccco2)C[C@H](C(=O)N2CCCCC2)[C@@]31CCc1ccccc1 (some centres undefined)	IL1B secr inh -56.1 (no result: VP16 counter, RORgamma inh)
Cc1c(Cl)cccc1NC(=S)NCCc1ccc(C(F)(F)F)cc1	MCF10A rerep inconclusive, IL1B secr inh -102, VP16 counter inconclusive, RORgamma inh 2.5µM
CCN1CCN(C(=O)c2ccc(-c3nc4ccccc4s3)s2)CC1	MCF10A rerep inconclusive
Cc1cc(=O)n2nc(N3CCCC(C(=O)NCc4ccccc4Cl)C3)sc2n1 (centres undefined)	none
CCCCC[C@@H](C)N1C[C@@H](COCc2ccccc2)Oc2cc(N3CC[C@H](N(C)C)C3)ccc2S1(=O)=O	IL1B secr inh -73 (no result: MCF10A rerep, SW480 rerep, VP16 counter, RORgamma inh)
COc1ccccc1C(C[N+](=O)[O-])c1c[nH]c2ccccc12 (centres undefined)	MCF10A rerep inconclusive, IL1B secr inh -88.9, SW480 rerep inconclusive
COc1cc(/C=C/c2cc[n+](C)cc2)ccc1OCC(=O)Nc1ccc(Cl)c(Cl)c1	MCF10A rerep inconclusive, IL1B secr inh -89, SW480 rerep inconclusive
CN(C)c1ccc(NC(=O)/C=C/c2ccccc2Cl)cc1	RORgamma inh 0.056µM

Screens as filed in PubChem.
